Where “and” joins values, the source holds several entries; their conditions need not be identical. Equal entries are not always repeated. Records with an inconclusive call do not appear. Calls of active or inactive are those of the source. Calls follow the shape of the dose curve; as a rule, active = well fitted curve in the direction sought with a large enough effect; inconclusive = small, poorly fitted or top-dose-only effect, or another doubt; inactive = no such curve, though single readings can be large; an effect the other way counts as inactive or inconclusive.
Legend:
[1] = molecular target: Cytochrome P450 3A7 (Homo sapiens) (UniProt P24462); assay: Cytochrome P450 family 3 subfamily A member 7 (CYP3A7) small molecule antagonists: luciferase biochemical qHTS assay (AID 1963596); also: nearly all actives have a fitted effect of over 40% in size; also: potency is read from the fitted curve at half-maximal effect
Sequence of Cytochrome P450 3A7 (Homo sapiens) (P24462 whole entry, looked up): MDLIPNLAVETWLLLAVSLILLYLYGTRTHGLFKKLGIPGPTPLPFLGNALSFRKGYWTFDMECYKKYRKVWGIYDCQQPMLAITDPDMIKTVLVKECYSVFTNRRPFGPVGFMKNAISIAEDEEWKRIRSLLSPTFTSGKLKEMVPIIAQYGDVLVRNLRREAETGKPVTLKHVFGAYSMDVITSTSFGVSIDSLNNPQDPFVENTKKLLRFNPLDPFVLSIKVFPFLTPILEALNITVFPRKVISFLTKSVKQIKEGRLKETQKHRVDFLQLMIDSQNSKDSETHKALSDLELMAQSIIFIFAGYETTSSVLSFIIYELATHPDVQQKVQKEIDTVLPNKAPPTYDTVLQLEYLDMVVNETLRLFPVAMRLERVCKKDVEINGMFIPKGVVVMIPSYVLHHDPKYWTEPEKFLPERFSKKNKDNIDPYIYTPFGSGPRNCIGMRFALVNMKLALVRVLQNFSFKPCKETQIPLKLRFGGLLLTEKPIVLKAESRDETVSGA
In short: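 Enzyme-substrate mix + cpd (DMSO), 10 min RT; + NADPH regen system, 1 h RT; + luciferin detection reagent, 20 min RT; luminescence read. Proluciferin substrate, P450-Glo format, 1536-well qHTS.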

[2] = Viability qHTS for spleen associated tyrosine kinase inhibitor (SYKi) naive MV4-11 cells (AID 1963823); also: nearly all actives have a fitted effect of over 40% in size; also: potency is read from the fitted curve at half-maximal effect
In short: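 Read-out: CellTiter-Glo luminescence. Exposure: 72 hr, 37 C, 5% CO2, 95% humidity. Cells: MV4-11 without SYK inhibitor history, 500/well, qHTS format.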

[3] = Viability qHTS for spleen associated tyrosine kinase inhibitor (SYKi) drug resistant MV4-11 cells (AID 1963824); also: nearly all actives have a fitted effect of over 35% in size; also: potency is read from the fitted curve at half-maximal effect
In short: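 SYK-inhibitor-resistant MV4-11 AML cells were seeded at 500 per well onto compound and cultured 72 hours (37 °C, 5% CO2). CellTiter-Glo was then added, and after 10 min at room temperature, luminescence gave viability.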

[4] = Cellular viability qHTS for adrenocortical cancer (ACC) cell line NCI-H295R (AID 1963990); also: nearly all actives have a fitted effect of over 60% in size; also: potency is read from the fitted curve at half-maximal effect
In short: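 Viability of NCI-H295R after 48 h of treatment (final up to 46 uM) measured through cellular ATP luminescence.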

[5] = Quantitative highthroughput screen to assess conditional lethalithy of NOMO1 cells grown in RPMI1640 with untreated serum (RPMI+s) (AID 1963876); also: nearly all actives have a fitted effect of over 35% in size; also: potency is read from the fitted curve at half-maximal effect;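 as to Viability: 100% = DMSO wells and 0% = empty wells without cells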
In short: (§1)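 Each medium arm—HPLM with 10% dialyzed FBS, or RPMI1640 with 5 mM glucose and 10% untreated or dialyzed FBS—was screened against an 11-point, 3-fold compound titration for 48 h at 37 °C, with CellTiter-Glo luminescence as endpoint.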

[6] = Quantitative highthroughput screen to assess conditional lethalithy of NOMO1 cells grown in RPMI1640 with dialyzed fetal bovine serum (RPMI+ds) (AID 1963877); also: nearly all actives have a fitted effect of over 30% in size; also: potency is read from the fitted curve at half-maximal effect;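 as to Viability: series mostly up to about 46 µM; 100% = DMSO control wells and 0% = empty wells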
In short: as §1

[7] = Quantitative highthroughput screen to assess conditional lethalithy of NOMO1 cells grown in Human Plasma-Like Medium with dialyzed fetal bovine serum (HPLM+ds) (AID 1963878); also: nearly all actives have a fitted effect of over 35% in size; also: potency is read from the fitted curve at half-maximal effect;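 as to Viability: 100% = DMSO wells and 0% = empty wells on each plate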
In short: as §1

[8] = Quantitative highthroughput screen to assess conditional lethalithy of P12 Ichikawa cells grown in Human Plasma-Like Medium with dialyzed fetal bovine serum (HPLM+ds) (AID 1963879); conditions: Potency: viability; also: nearly all actives have a fitted effect of over 35% in size; also: potency is read from the fitted curve at half-maximal effect; as to Viability: series mostly up to about 46 µM
In short: as §1

[9] = Quantitative highthroughput screen to assess conditional lethalithy of P12 Ichikawa cells grown in RPMI1640 with dialyzed fetal bovine serum (RPMI+ds) (AID 1963880); conditions: Potency: P12-Ichikawa viability; also: nearly all actives have a fitted effect of over 35% in size; also: potency is read from the fitted curve at half-maximal effect;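 as to Viability: 100% = DMSO wells and 0% = empty wells on each plate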
In short: as §1

[10] = Quantitative highthroughput screen to assess conditional lethalithy of SEM cells grown in Human Plasma-Like Medium with dialyzed fetal bovine serum (HPLM+ds) (AID 1963882); also: nearly all actives have a fitted effect of over 35% in size; also: potency is read from the fitted curve at half-maximal effect; as to Viability: series mostly up to about 46 µM
In short: as §1

[11] = Quantitative highthroughput screen to assess conditional lethalithy of SEM cells grown in RPMI1640 with unreated serum (RPMI+s) (AID 1963883); also: nearly all actives have a fitted effect of over 35% in size; also: potency is read from the fitted curve at half-maximal effect;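 as to Viability: 100% = DMSO wells and 0% = empty wells without cells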
In short: as §1

[12] = Quantitative highthroughput screen to assess conditional lethalithy of SEM cells grown in RPMI1640 with dialyzed fetal bovine serum (RPMI+ds) (AID 1963884); also: nearly all actives have a fitted effect of over 35% in size; also: potency is read from the fitted curve at half-maximal effect;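 as to Viability: series mostly up to about 46 µM; 100% = DMSO control wells and 0% = empty wells without cells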
In short: as §1

[13] = Cellular viability qHTS for adrenocortical cancer (ACC) cell line SW-13 (AID 1963989); conditions: SW-13 ACC cells viability, CellTiter-Glo, 48 h; activity (max response): hits give low values; also: nearly all actives have a fitted effect of over 65% in size; also: potency is read from the fitted curve at half-maximal effect;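 as to activity (max response): cells grown in serum-free medium with ITS supplement; % is scaled to controls: 0 for no effect and ±100 for the full control effect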
In short: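 Here, serum-free SW-13 cultures were dosed up to 46 uM. Following 48 h, ATP-dependent luminescence (CellTiter-Glo) reported viable cells, and logistic modeling produced IC50 values.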

[14] = Quantitative highthroughput screen to assess conditional lethalithy of P12 Ichikawa cells grown in RPMI1640 with untreated serum (RPMI+s) (AID 1963881); conditions: Potency: viability
In short: as §1

NC(=O)NC1NC(=O)NC1=O (centres undefined)
inactive: Potency [1] | Potency [2] | Potency [3] | Potency [4]

C[C@@H](CN1CC(=O)NC(=O)C1)N1CC(=O)NC(=O)C1
active: Potency [5] 469 nM | Potency [6] 332 nM | Potency [7] 148 nM | Potency [8] 372 nM | Potency [9] 590 nM | Potency [10] 93.5 nM | Potency [11] 66.2 nM | Potency [12] 74.3 nM
inactive: Potency [1] | Potency [2] | activity (max response) [13] 3.22% and 6.64% | Potency [4]

O=C1CSC(=O)N1C(CCc1ccncc1)COc1ccc(-c2cccc([N+](=O)[O-])c2)cc1 (centres undefined)
inactive: Potency [5] | Potency [6] | Potency [8] | Potency [9] | Potency [14] | Potency [10]
active: Potency [1] 1340 nM | Potency [2] 7.42 µM | Potency [13] 7080 nM

CC1(C)[C@@H]2CC[C@@]1(C)C(=O)C2
inactive: Potency [1] | Potency [2] | activity (max response) [13] 10.1%

COc1cc2c(Nc3ccc(Cl)c(Cl)c3F)ncnc2cc1OCC1C[C@@H]2CN(C)C[C@@H]2C1 (some centres undefined)
active: Potency [2] 1.86 µM | Potency [6] 23400 nM | Potency [7] 13200 nM | Potency [8] 20900 nM | Potency [9] 23400 nM | Potency [10] 14800 nM | Potency [11] 20900 nM | Potency [13] 2000 nM | Potency [4] 7.94 µM and 8.91 µM
inactive: Potency [1]

CCCCCCCCCCCCCCCCN
inactive: Potency [1] | Potency [2] | Potency [3] | Potency [4]

CCCCOc1ccc(C(=O)Nc2ccc(F)cc2F)cc1
inactive: Potency [1] | Potency [2] | Potency [6] | Potency [8] | Potency [9] | Potency [14] | Potency [10] | Potency [12] | activity (max response) [13] -9.55%

CNC1CCCN(c2c(F)cc3c(=O)c(C(=O)O)cn(C4CC4)c3c2OC)C1 (centres undefined)
inactive: Potency [1] | Potency [2] | Potency [5] | Potency [6] | Potency [7] | Potency [8] | Potency [9] | Potency [14] | Potency [10] | Potency [11] | Potency [12] | activity (max response) [13] 2.01% and 5.57% | Potency [4]

CN(C)[C@@H]1C(=O)C(C(N)=O)=C(O)[C@@]2(O)C(=O)C3=C(O)c4c(O)cccc4C[C@H]3C[C@@H]12
inactive: Potency [1] | Potency [2] | Potency [3] | Potency [4]

NC(CSCC(=O)O)C(=O)O (centres undefined)
inactive: Potency [1] | Potency [2] | Potency [3] | Potency [4]

CC(C)=CCNc1ncnc2c1ncn2[C@@H]1O[C@H](CO)[C@@H](O)[C@H]1O
active: Potency [2] 0.82 µM | Potency [3] 580 nM | Potency [4] 7.31 µM
inactive: Potency [1]

CC(N)C12CC3CC(CC(C3)C1)C2 (centres undefined)
inactive: Potency [1] | Potency [2] | Potency [10] | Potency [11] | Potency [12] | Potency [4]
active: Potency [7] 10500 nM | Potency [8] 26400 nM

C[N+](C)(C)CCOC(N)=O
inactive: Potency [1] | Potency [2] | Potency [3] | Potency [4]

CCc1c(O)cc(O)c(C(=O)c2ccc(OCCN3CCOCC3)c(OC)c2)c1CC(=O)N(CCOC)CCOC
inactive: Potency [1] | activity (max response) [13] -6.69% | Potency [4]
active: Potency [2] 0.132 µM | Potency [5] 2960 nM | Potency [6] 3320 nM | Potency [7] 2350 nM | Potency [11] 2960 nM

CCO[C@H](Cc1ccc(OCCc2ccc(OS(C)(=O)=O)cc2)cc1)C(=O)O
inactive: Potency [1] | Potency [2] | activity (max response) [13] 6.74%

OCc1ccccc1O
inactive: Potency [1] | Potency [2] | Potency [3] | Potency [4]

O=P(O)(O)C(O)(Cc1cccnc1)P(=O)(O)O
inactive: Potency [1] | Potency [2] | Potency [6] | Potency [7] | Potency [8] | Potency [9] | Potency [14] | Potency [10] | activity (max response) [13] 11.3% and 10.6% | Potency [4]

Cc1[nH]c(/C=C2\C(=O)Nc3ccc(F)cc32)c(C)c1C(=O)NC[C@H](O)CN1CCOCC1
inactive: Potency [1] | activity (max response) [13] -9.94%
active: Potency [2] 13 nM and 26.3 nM

C1Cc2[nH]nc(-c3nn[nH]n3)c2C1
inactive: Potency [1] | Potency [2] | Potency [5] | Potency [6] | Potency [7] | Potency [8] | Potency [9] | Potency [14] | Potency [10] | Potency [12] | activity (max response) [13] 1.5% | Potency [4]

O=c1[nH]c2cc(C(F)(F)F)c(N3CCOCC3)cc2n(CP(=O)(O)O)c1=O
inactive: Potency [1] | Potency [2] | Potency [3] | Potency [4]

CC[C@H](C)C(=O)O[C@H]1C[C@H](O)C=C2C=C[C@H](C)[C@H](CC[C@@H](O)C[C@@H](O)CC(=O)O)[C@H]21
inactive: Potency [1] | Potency [2] | Potency [5] | Potency [6] | Potency [7] | Potency [8] | Potency [9] | Potency [14] | Potency [10] | Potency [11] | Potency [12] | activity (max response) [13] -19.4%

O=C(c1ccc(C(=O)N2CCC(N3CCCC3)CC2)c(Nc2ccccc2)c1)N1CCC(N2CCCC2)CC1
inactive: Potency [1] | Potency [2] | Potency [5] | Potency [6] | Potency [7] | Potency [9] | Potency [11] | Potency [12] | activity (max response) [13] 11.8% | Potency [4]
